Test systems include SR leukemia; RPMI-8226 leukemia; OVCAR-8 ovarian; OVCAR-5 ovarian; OVCAR-4 ovarian; IGROV1 ovarian; OVCAR-3 ovarian; HS 578T breast; NCI/ADR-RES ovarian; SK-OV-3 ovarian.
What all share (experiment): NCI-60 one-dose screen, 48 h (100 = growth as untreated, 0 = no growth, -100 = all killed)
Conditions in all cases: 10 µM unless noted

Compounds without any hit were thinned out: in the full panel of roughly 83,000, 20% have a hit.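 Negative percent growth values reflect cell death: -40 means 40% of the cells present at the start died, and -100 means all died.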 Unmarked numbers belong to inactive results. Activity calls are given as the source filed them. How the source made its calls: active means growth percent below 10; inactive means the rest.

For the compound `O=C(CCl)N(C1CCCCC1)C1CCCCC1`, the growth in the assay with SR leukemia was 100%; in the assay with RPMI-8226 leukemia, 112%; in the assay on OVCAR-8 ovarian, 104%; with OVCAR-5 ovarian it was 111%; in the assay on OVCAR-4 ovarian, 89.7%; in the assay on IGROV1 ovarian it was 96.7%. Also, the growth in the assay with OVCAR-3 ovarian is 114%; with HS 578T breast, 105%; in the assay on NCI/ADR-RES ovarian, 105%.

For the compound `CCCCOc1ccc(/C=C2/SC(N3CCOCC3)=NC2=O)cc1OCC`, the growth in the assay on SR leukemia is 89.5%; in the assay with RPMI-8226 leukemia, 95.6%; in the assay with OVCAR-8 ovarian, 103%; with OVCAR-5 ovarian, 88.3%; in the assay with OVCAR-4 ovarian, 87.6%; in the assay on IGROV1 ovarian, 89%. Further, the growth in the assay with OVCAR-3 ovarian was 115%; in the assay with HS 578T breast, 104%; in the assay on NCI/ADR-RES ovarian, 94.5%.

Take `COc1ccc(C(=O)n2nc(/C=C/c3ccc(O)c(OC)c3)cc2/C=C/c2ccc(O)c(OC)c2)cc1`: the growth is -9.23% (active) in the assay on SR leukemia; -27.3% (active) with RPMI-8226 leukemia; -5.24% (active) in the assay with OVCAR-8 ovarian; -18.8% (active) in the assay on OVCAR-5 ovarian; -7.85% (active) in the assay on OVCAR-4 ovarian; 12.8% in the assay on IGROV1 ovarian. In addition, the growth in the assay with OVCAR-3 ovarian is 1.05% (active); in the assay on HS 578T breast, 0.538% (active); in the assay on NCI/ADR-RES ovarian it was 26%.

For `C=C1C(=O)O[C@H]2[C@H]1CC/C(Cn1cc(CNC(=O)c3cc4ccccc4[nH]3)nn1)=C\CC[C@@]1(C)O[C@@H]21`, the growth in the assay on SR leukemia is 4.37% (active); in the assay on RPMI-8226 leukemia, -11.5% (active); in the assay with OVCAR-8 ovarian, 44.8%; in the assay with OVCAR-5 ovarian it was 110%; with OVCAR-4 ovarian, 83%; with IGROV1 ovarian it was 71%. For the same compound, the growth was 3.43% (active) in the assay with OVCAR-3 ovarian, 99.9% in the assay with HS 578T breast and 101% in the assay on NCI/ADR-RES ovarian.

For the compound `CN1CCN(Cc2ccc(NC(=O)c3cncc(C#Cc4cnc(N)c5cnccc45)c3)cc2C(F)(F)F)CC1`, the growth with SR leukemia is 11%; in the assay on RPMI-8226 leukemia, -16.7% (active); with OVCAR-8 ovarian, 23.8%; with OVCAR-5 ovarian, 2.45% (active); with OVCAR-4 ovarian it was 11.9%; in the assay on IGROV1 ovarian, -8.29% (active). The growth in the assay on OVCAR-3 ovarian was 35.7%; in the assay with HS 578T breast, -18% (active); in the assay on NCI/ADR-RES ovarian it was 65.9%.

For `COc1cccc(-c2nc3sccn3c2-c2ccnc(NCCCNS(=O)(=O)c3ccc(C(F)(F)F)cc3)c2)c1`, the growth with SR leukemia was 51.2%; in the assay on RPMI-8226 leukemia, 33%; in the assay with OVCAR-8 ovarian, 45.1%; in the assay with OVCAR-5 ovarian, 95.7%; with OVCAR-4 ovarian, 38.3%; in the assay with IGROV1 ovarian, 60.5%. The growth in the assay on OVCAR-3 ovarian is 61.7%; in the assay with HS 578T breast, 63.1%; in the assay with NCI/ADR-RES ovarian it was 35.5%.

In the case of `NC(N)=N/N=C/c1ccc(-c2ccc(-c3cc(Cl)cc(Cl)c3)s2)cc1`, the growth is 2.59% (active) with SR leukemia; -9.01% (active) in the assay on RPMI-8226 leukemia; 33.1% in the assay on OVCAR-8 ovarian; 90.5% with OVCAR-5 ovarian; 38.6% in the assay on OVCAR-4 ovarian; -16.7% (active) with IGROV1 ovarian. Also, the growth with OVCAR-3 ovarian is -81.5% (active); with HS 578T breast, 80.8%; in the assay with NCI/ADR-RES ovarian, -19.2% (active).

With `Cn1ccc(=O)c(S(N)(=O)=O)c1`, the growth with SR leukemia was 72.5%; in the assay on RPMI-8226 leukemia, 66.5%; in the assay with OVCAR-8 ovarian it was 101%; with OVCAR-5 ovarian it was 94.3%; with OVCAR-4 ovarian, 95.8%; in the assay with IGROV1 ovarian, 124%. Also, the growth is 112% in the assay with OVCAR-3 ovarian, 104% with HS 578T breast and 94.8% in the assay on NCI/ADR-RES ovarian.

Consider `CCCCC(CC)OC(=O)C(Br)CC` (stereo not given), for which the growth in the assay with SR leukemia was 94.3%; in the assay with RPMI-8226 leukemia, 113%; with OVCAR-8 ovarian, 101%; in the assay with OVCAR-5 ovarian it was 106%; in the assay on OVCAR-4 ovarian, 90.6%; in the assay on IGROV1 ovarian it was 105%. Moreover, the growth with OVCAR-3 ovarian was 104%; in the assay with HS 578T breast, 101%; with NCI/ADR-RES ovarian it was 98.7%.

With `COc1ccc2cc(-c3ccc(-c4ccc(C(=N)N)cc4)s3)ccc2c1`, the growth in the assay on SR leukemia was 30.4%; in the assay on RPMI-8226 leukemia it was 91%; with OVCAR-8 ovarian, 101%; in the assay on OVCAR-5 ovarian, 103%; in the assay with OVCAR-4 ovarian, 97.3%; with IGROV1 ovarian, 69.6%. The growth with OVCAR-3 ovarian was -15.4% (active); in the assay on HS 578T breast, 105%; with NCI/ADR-RES ovarian it was 106%.

With `COc1ccc(-c2ccc(-c3ccc(C(=N)N)cn3)s2)cc1OC`, the growth in the assay on SR leukemia was 63.1%; in the assay on RPMI-8226 leukemia, 89%; in the assay on OVCAR-8 ovarian, 102%; with OVCAR-5 ovarian it was 103%; in the assay on OVCAR-4 ovarian, 96.1%; with IGROV1 ovarian, 101%. In addition, the results for the growth with OVCAR-3 ovarian, in the assay with HS 578T breast and in the assay with NCI/ADR-RES ovarian were 109%, 97.2% and 108%, respectively.

On to `N/C(=N\C(N)=N\c1nc2ccccc2s1)c1cccc(Br)c1`, for which the growth in the assay with SR leukemia is 33.2%; in the assay with RPMI-8226 leukemia, 83.3%; with OVCAR-8 ovarian it was 72.6%; in the assay on OVCAR-5 ovarian it was 95.2%; with OVCAR-4 ovarian, 107%; in the assay with IGROV1 ovarian it was 66.4%. The results for the growth in the assay with OVCAR-3 ovarian, in the assay on HS 578T breast and with NCI/ADR-RES ovarian were 103%, 103% and 73.6%, respectively.

Take `COc1cc(/C=C/C(=O)c2cccc(-n3cc(-c4cc(OC)c(OC)c(OC)c4)[nH]c3=O)c2)cc(OC)c1OC`: the growth in the assay on SR leukemia was -12.7% (active); in the assay on RPMI-8226 leukemia it was -46.4% (active); with OVCAR-8 ovarian it was 6.44% (active); with OVCAR-5 ovarian, 28.4%; with OVCAR-4 ovarian, 23.2%; in the assay with SK-OV-3 ovarian, 49.6%. In addition, the growth in the assay with OVCAR-3 ovarian is -39% (active); with HS 578T breast, 62.4%; in the assay with NCI/ADR-RES ovarian it was 10.5%.

For the compound `COc1cc(/C=C/c2cc(/C=C/c3ccc(O)c(OC)c3)n(C(N)=O)n2)ccc1O`, the growth is -3.77% (active) in the assay on SR leukemia; -44% (active) in the assay on RPMI-8226 leukemia; -6.69% (active) in the assay on OVCAR-8 ovarian; -30.7% (active) in the assay with OVCAR-5 ovarian; -6.24% (active) with OVCAR-4 ovarian; 1.18% (active) in the assay on IGROV1 ovarian. Besides, the growth in the assay on OVCAR-3 ovarian is -72.7% (active); in the assay with HS 578T breast it was -11.3% (active); with NCI/ADR-RES ovarian, 7.68% (active).

As for `Cc1ccc(-c2cc3nc(C(Cl)Cl)nc(-c4ccccc4C)n3n2)cc1`, the growth is 17.7% in the assay with SR leukemia; 48.1% with RPMI-8226 leukemia; 90.5% in the assay with OVCAR-8 ovarian; 92.7% in the assay on OVCAR-5 ovarian; 74.9% in the assay on OVCAR-4 ovarian; 83.7% in the assay on IGROV1 ovarian. In addition, the growth with OVCAR-3 ovarian was 22.4%; in the assay with HS 578T breast, 82.2%; with NCI/ADR-RES ovarian it was 60.3%.
